Test results taken from PubChem BioAssay (NCI).
Compounds without any hit were thinned out: in the full panel of roughly 79,000, 15% have a hit. A number with no mark means an inactive call. Activity calls are given as the source filed them. No stated cut-off is given here; in the data, active means growth inhibition above about 70%; inactive means the rest.

Experiments:
[1] = NCI Yeast Anticancer Drug Screen. Data for the rad52 strain (AID 147);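 further: 0% = growth of vehicle-treated control cultures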; conditions: S. cerevisiae rad52 mutant growth inhibition, stronger effect = higher value
Procedure, shortened: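 Screen used a yeast mutant impaired in DNA repair. After compound exposure, growth was measured. Values reflect inhibition compared with vehicle-treated cells.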

[2] = NCI Yeast Anticancer Drug Screen. Data for the wt1 strain (AID 149);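 further: 0% = growth of vehicle-treated wt1 cultures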; conditions: S. cerevisiae wt1 strain (SPY 50644) growth inhibition, stronger effect = higher value
Procedure, shortened: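 Growth inhibition read against vehicle controls after compound exposure of the wt1 yeast strain.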

[3] = NCI Yeast Anticancer Drug Screen. Data for the rad50EPP+ strain (AID 151);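 further: 0% = growth of vehicle-treated control cultures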; conditions: S. cerevisiae rad50 mutant strain, stronger effect = higher value
Procedure, shortened: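 Exposing the rad50EPP+ strain to each compound, growth was compared with vehicle-only cultures to give inhibition.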

[4] = NCI Yeast Anticancer Drug Screen. Data for the rad50 strain (AID 155);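 further: 0% = growth of vehicle-only cultures of the same strain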; conditions: S. cerevisiae rad50 strain growth inhibition, stronger effect = higher value
Procedure, shortened: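 Readout: growth inhibition relative to vehicle-treated cultures. Compound exposure was carried out in a genetically defined yeast strain deficient in DNA damage repair.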

[5] = NCI Yeast Anticancer Drug Screen. Data for the mec2-1 strain (AID 157); conditions: S. cerevisiae mec2-1 strain, stronger effect = higher value
Procedure, shortened: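 Readout is yeast growth inhibition, normalised to vehicle-treated controls, in the mec2-1 strain exposed to compound.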

[6] = NCI Yeast Anticancer Drug Screen. Data for the rad14 strain (AID 159);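 further: 0% = growth of vehicle-treated control cultures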; conditions: S. cerevisiae rad14 strain growth inhibition, stronger effect = higher value
Procedure, shortened: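 Growth inhibition vs vehicle controls; genetically altered yeast strain (DNA damage repair defect) treated with test compounds.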

[7] = NCI Yeast Anticancer Drug Screen. Data for the sgs1 mgt1 strain (AID 161);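 further: 0% = growth of cultures given vehicle only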; conditions: S. cerevisiae sgs1 mgt1 strain, stronger effect = higher value
Procedure, shortened: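 This yeast growth screen uses a strain with defined DNA-repair lesions; compound-treated growth is compared with vehicle-treated growth.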

[8] = NCI Yeast Anticancer Drug Screen. Data for the CLN2oe strain (AID 163);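 further: 0% = growth of vehicle-only control cultures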; conditions: S. cerevisiae CLN2oe strain, stronger effect = higher value
Procedure, shortened: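 Values reflect how much compound exposure reduced yeast growth, referenced to vehicle-exposed cells. Assay organism is a strain with a defined genetic change affecting cell-cycle control.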

[9] = NCI Yeast Anticancer Drug Screen. Data for the cln2 rad14 strain (AID 165);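 further: 0% = growth equal to vehicle treated cultures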; conditions: S. cerevisiae cln2 rad14 strain, stronger effect = higher value
Procedure, shortened: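 Relative to vehicle controls, growth inhibition of compound-treated cln2 rad14 yeast was recorded.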

[10] = NCI Yeast Anticancer Drug Screen. Data for the bub3 strain (AID 167); conditions: S. cerevisiae bub3 mutant strain, stronger effect = higher value
Procedure, shortened: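 Readout: yeast growth inhibition, expressed relative to vehicle-only wells. The test organism is a mutant strain from a panel with lesions in DNA repair or checkpoint genes.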

[11] = NCI Yeast Anticancer Drug Screen. Data for the wt2 strain (AID 169);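 further: 0% = growth of vehicle-treated yeast cultures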; conditions: S. cerevisiae wt2 strain growth inhibition, stronger effect = higher value
Procedure, shortened: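 Values express reduction in yeast growth under compound treatment, referenced to vehicle-treated cells.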

[12] = NCI Yeast Anticancer Drug Screen. Data for the mlh1 strain (AID 171);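 further: 0% = growth of vehicle-treated control cultures of the same strain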; conditions: S. cerevisiae mlh1 strain growth inhibition, stronger effect = higher value
Procedure, shortened: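 Steps: expose the defined-mutant yeast strain to compound; expose a parallel culture to vehicle; measure growth; express compound effect as inhibition relative to the vehicle culture.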

[13] = NCI Yeast Anticancer Drug Screen. Data for the sgs1 strain (AID 173);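 further: 0% = growth of vehicle-only control cultures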; conditions: S. cerevisiae sgs1 mutant, stronger effect = higher value
Procedure, shortened: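 Treat defined-mutant yeast with compound; measure growth; calculate inhibition relative to vehicle-treated cells.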

[14] = NCI Yeast Anticancer Drug Screen. Data for the mlh1 rad18 strain (AID 175); conditions: S. cerevisiae mlh1 rad18 strain growth inhibition, stronger effect = higher value
Procedure, shortened: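 Test agents were incubated with a yeast strain of defined genotype (DNA damage repair defect). Inhibition of growth was derived by comparison with vehicle-exposed cultures.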

[15] = NCI Yeast Anticancer Drug Screen. Data for the rad18 strain (AID 177); conditions: S. cerevisiae rad18 mutant growth inhibition, stronger effect = higher value
Procedure, shortened: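 A genetically defined yeast mutant impaired in DNA damage repair was treated with test compounds, then its growth was measured against cultures receiving vehicle alone.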

[16] = at 5.0 µM (retest, dose inferred, filed as 0.5)
[17] = at 50.0 µM (retest, dose inferred, filed as 5.0)

With N#C/C(=C1C=C/C(=N/O)c2ccccc2/1)c1ccccc1 as the compound, how does the growth inhibition ([1]; at 1.2 µM) read?
The growth inhibition was -1%.

What about the growth inhibition ([1]; at 3.7 µM) of the same compound?
The growth inhibition was -1%.

What about the growth inhibition ([1]; at 11.0 µM) of the same compound?
Its growth inhibition is 1%.

And the growth inhibition ([1]; at 33.0 µM)?
The growth inhibition was 84% (active).

What about the growth inhibition ([1]; at 100.0 µM) of the same compound?
Its growth inhibition is 71% (active).

And the growth inhibition ([2]; at 1.2 µM)?
Its growth inhibition is -3%.

And the growth inhibition ([2]; at 3.7 µM)?
The growth inhibition was -4%.

What about the growth inhibition ([2]; at 11.0 µM) of the same compound?
The growth inhibition was -6%.

What about the growth inhibition ([2]; at 33.0 µM) of the same compound?
The growth inhibition was 53%.

What about the growth inhibition ([2]; at 100.0 µM) of the same compound?
The growth inhibition was 56%.

And the growth inhibition ([3]; at 1.2 µM)?
The growth inhibition was 7%.

What about the growth inhibition ([3]; at 3.7 µM) of the same compound?
Its growth inhibition is 13%.

And the growth inhibition ([3]; at 11.0 µM)?
Its growth inhibition is 16%.

And the growth inhibition ([3]; at 33.0 µM)?
The growth inhibition was 36%.

And the growth inhibition ([3]; at 100.0 µM)?
Its growth inhibition is 35%.

What about the growth inhibition ([4]; at 1.2 µM) of the same compound?
Its growth inhibition is 2%.

And the growth inhibition ([4]; at 3.7 µM)?
The growth inhibition was 1%.

What about the growth inhibition [4, 16] of the same compound?
Its growth inhibition is 47%.

What about the growth inhibition ([4]; at 11.0 µM) of the same compound?
The growth inhibition was 4%.

What about the growth inhibition ([4]; at 33.0 µM) of the same compound?
The growth inhibition was 92% (active).

What about the growth inhibition [4, 17] of the same compound?
The growth inhibition was 97% (active).

What about the growth inhibition ([4]; at 50.0 µM) of the same compound?
Its growth inhibition is 96.6% (active).

And the growth inhibition ([4]; at 100.0 µM)?
Its growth inhibition is 87% (active).

What about the growth inhibition ([5]; at 1.2 µM) of the same compound?
Its growth inhibition is -3%.

And the growth inhibition ([5]; at 3.7 µM)?
The growth inhibition was -8%.

What about the growth inhibition [5, 16] of the same compound?
Its growth inhibition is 24%.

What about the growth inhibition ([5]; at 11.0 µM) of the same compound?
The growth inhibition was -8%.

What about the growth inhibition ([5]; at 33.0 µM) of the same compound?
The growth inhibition was 52%.

What about the growth inhibition [5, 17] of the same compound?
The growth inhibition was 97% (active).

What about the growth inhibition ([5]; at 50.0 µM) of the same compound?
The growth inhibition was 98% (active).

And the growth inhibition ([5]; at 100.0 µM)?
The growth inhibition was 49%.

And the growth inhibition ([6]; at 1.2 µM)?
Its growth inhibition is -3%.

And the growth inhibition ([6]; at 3.7 µM)?
The growth inhibition was -6%.

What about the growth inhibition ([6]; at 11.0 µM) of the same compound?
The growth inhibition was -3%.

And the growth inhibition ([6]; at 33.0 µM)?
The growth inhibition was 55%.

What about the growth inhibition ([6]; at 100.0 µM) of the same compound?
The growth inhibition was 71% (active).

And the growth inhibition [7, 16]?
Its growth inhibition is 60%.

And the growth inhibition [7, 17]?
Its growth inhibition is 97% (active).

And the growth inhibition ([7]; at 50.0 µM)?
The growth inhibition was 96.6% (active).

What about the growth inhibition ([8]; at 1.2 µM) of the same compound?
The growth inhibition was -5%.

What about the growth inhibition ([8]; at 3.7 µM) of the same compound?
Its growth inhibition is -6%.

And the growth inhibition ([8]; at 11.0 µM)?
The growth inhibition was -6%.

And the growth inhibition ([8]; at 33.0 µM)?
The growth inhibition was 49%.

What about the growth inhibition ([8]; at 100.0 µM) of the same compound?
The growth inhibition was 62%.

And the growth inhibition [9, 16]?
Its growth inhibition is 8%.

What about the growth inhibition [9, 17] of the same compound?
Its growth inhibition is 97% (active).

And the growth inhibition ([9]; at 50.0 µM)?
The growth inhibition was 95.8% (active).

And the growth inhibition ([10]; at 1.2 µM)?
The growth inhibition was -6%.

And the growth inhibition ([10]; at 3.7 µM)?
Its growth inhibition is -10%.

What about the growth inhibition [10, 16] of the same compound?
The growth inhibition was 49%.

What about the growth inhibition ([10]; at 11.0 µM) of the same compound?
Its growth inhibition is -8%.

What about the growth inhibition ([10]; at 33.0 µM) of the same compound?
Its growth inhibition is 42%.

And the growth inhibition [10, 17]?
The growth inhibition was 95% (active).

What about the growth inhibition ([10]; at 50.0 µM) of the same compound?
The growth inhibition was 97.7% (active).

And the growth inhibition ([10]; at 100.0 µM)?
The growth inhibition was 50%.

What about the growth inhibition ([11]; at 1.2 µM) of the same compound?
Its growth inhibition is -4%.

And the growth inhibition ([11]; at 3.7 µM)?
Its growth inhibition is -5%.

And the growth inhibition ([11]; at 11.0 µM)?
Its growth inhibition is -4%.

And the growth inhibition ([11]; at 33.0 µM)?
Its growth inhibition is 49%.

And the growth inhibition ([11]; at 100.0 µM)?
Its growth inhibition is 36%.

And the growth inhibition ([12]; at 1.2 µM)?
Its growth inhibition is -1%.

And the growth inhibition ([12]; at 3.7 µM)?
The growth inhibition was -2%.

What about the growth inhibition ([12]; at 11.0 µM) of the same compound?
The growth inhibition was 1%.

What about the growth inhibition ([12]; at 33.0 µM) of the same compound?
Its growth inhibition is 73% (active).

What about the growth inhibition ([12]; at 100.0 µM) of the same compound?
The growth inhibition was 57%.

What about the growth inhibition ([13]; at 1.2 µM) of the same compound?
The growth inhibition was -2%.

And the growth inhibition ([13]; at 3.7 µM)?
Its growth inhibition is -2%.

What about the growth inhibition ([13]; at 11.0 µM) of the same compound?
The growth inhibition was 1%.

And the growth inhibition ([13]; at 33.0 µM)?
Its growth inhibition is 95% (active).

And the growth inhibition ([13]; at 100.0 µM)?
The growth inhibition was 66%.

What about the growth inhibition [14, 16] of the same compound?
The growth inhibition was 49%.

And the growth inhibition [14, 17]?
The growth inhibition was 96% (active).

And the growth inhibition ([14]; at 50.0 µM)?
Its growth inhibition is 91.5% (active).

And the growth inhibition ([15]; at 1.2 µM)?
The growth inhibition was -1%.

What about the growth inhibition ([15]; at 3.7 µM) of the same compound?
Its growth inhibition is 3%.

What about the growth inhibition ([15]; at 11.0 µM) of the same compound?
Its growth inhibition is -1%.

And the growth inhibition ([15]; at 33.0 µM)?
Its growth inhibition is 88% (active).

What about the growth inhibition ([15]; at 100.0 µM) of the same compound?
The growth inhibition was 80% (active).
